Our source for the outcome values is PubChem BioAssay (EPA / NIEHS).

Calls of active or inactive are those of the source. The calls were made as follows: active = hit-call score of the fitted dose curve at least 0.9, where 1 is the maximum; inactive = score below 0.9.

A short description of the assay: ATG_GATA_CIS: Attagene CIS-FACTORIAL HepG2 Assay for human GATA Binding Protein (AID 2282944). The conditions noted are these: HepG2 GATA cis-element reporter, Attagene multiplex mRNA; actives raise or lower the signal. The protocol:
ATG_CIS is a cell-based, multiplexed-readout assay that uses HepG2, a human liver cell line, with measurements taken at 24 hours after chemical dosing in a 24-well plate.ATG_GATA_CIS is one of 52 assay component(s) measured or calculated from the ATG_CIS assay. It is designed to make measurements of mRNA induction, a form of inducible reporter, as detected with fluorescence intensity signals by Reverse transcription polymerase chain reaction (RT-PCR) and Capillary electrophoresis technology.Data from the assay component ATG_GATA_CIS was analyzed into 1 assay endpoint. This assay endpoint, ATG_GATA_CIS, was analyzed with bidirectional fitting relative to DMSO as the negative control and baseline of activity. Using a type of inducible reporter, measures of mRNA for gain or loss-of-signal activity can be used to understand the reporter gene at the transcription factor-level as they relate to the gene GATA1. Furthermore, this assay endpoint can be referred to as a primary readout, because this assay has produced multiple assay endpoints where this one serves a reporter gene function. To generalize the intended target to other relatable targets, this assay endpoint is annotated to the dna binding intended target family, where the subfamily is GATA proteins.
Human liver HepG2 cells are transiently transfected with multiple reporter transcription units (MRTUs) in 6-well plates using FuGene 6 reagent (Roche; 3 ml FuGene/1 mg DNA). The MRTU constructs are regulated by a cis-regulating element (promoter). […] A major difference between the CIS and TRANS system is that in CIS activities of endogenous TFs are measured, whereas the TRANS assay evaluates changes in activities of exogenous, chimeric NR-Gal4 proteins. […] At the end of 24 hour incubation, total RNA was isolated using TriZol reagent (Invitrogen). The isolated RNA is then reverse-transcribed using oligo(dT) primer and Mo-MLV reverse transcriptase (Invitrogen) with DNAse I (Ambion) treatment for 30 min. The one-tenth of the produced cDNA was amplified by PCR using Taq DNA polymerase (Invitrogen) and two reporter sequence-specific primers. The PCR products were fluorescently labeled by primer extension with 6-arboxyfluorescein (6-FAM) 5'-labeled reporter sequence-specific primer (2 min at 95 C, 20 s at 68 C and 10 min at 72 C) and these products were digested with 5U of HpaI (New England Biolabs) for 2h at 37 C. The fragments were purified using Qiaquick PCR columns (Qiagen), analyzed on an ABI 3130xL genetic analyzer (Applied Biosystems) with peak positions identified by using a set of X-rhodamine (ROX)-labeled MapMarker1000 molecular weight standards (BioVentures). The raw capillary electrophoresis data was processed using Attagraph software (Attagene).
In the case of `S=c1[nH]c2ccccc2[nH]1`, the outcome was inactive.

Regarding `Oc1ccc(Cl)cc1`, the compound was called inactive.

`Clc1ccc(-c2ccccc2)cc1`: the compound was called inactive.

Turning to `CCN(CC)C(=S)S`, the compound was called inactive.

For `CC1(C)[C@H](C(=O)O[C@H](C#N)c2cccc(Oc3ccccc3)c2)[C@@H]1C=C(Br)Br`, the result was inactive.

In the case of `O=C(O)CCl`, the result was inactive.

As to `O=[N+]([O-])c1ccc(Cl)cc1`, the call was inactive.

Turning to `N#CCCCl`, the compound was called inactive.

With `COc1ccc(CO)cc1`, the compound was called inactive.

As to `O=C(CCl)c1ccccc1`, the result was inactive.

Regarding `C[N+](C)=CCl`, the call was inactive.

`CCOP(O)OCC`: the compound was called inactive.

For the compound `CC1CCCC1.[C-]#[O+].[C-]#[O+].[C-]#[O+].[Mn]`, the compound was classed as inactive.

As for `CCNCC`, the compound was called inactive.

Consider `Cc1cc(C)c(C2=C(OC(=O)CC(C)(C)C)C3(CCCC3)OC2=O)c(C)c1`, for which the call was inactive.

Regarding `Cc1ccc(OP(=O)(Oc2ccc(C)cc2)Oc2ccc(C)cc2)cc1` (tested in a mixture with another compound), the outcome was inactive.

Take `ClCC(Cl)Cl`: the result was inactive.

Consider `O=P(O)(Oc1ccccc1)Oc1ccccc1`, for which the result was inactive.

`C=CC(=O)OCCO`: the result was inactive.

Turning to `C=CCN(CC=C)C(=O)C(Cl)Cl`, the outcome was inactive.

In the case of `c1ccc(Nc2ccc3ccccc3c2)cc1`, the compound was classed as inactive.

As to `CC1CCC(=O)O1` (stereo not given), the outcome was inactive.

As to `CC(O)CN(CC(C)O)CC(C)O` (stereo not given), the result was inactive.

For the compound `CCCCCc1cc(O)cc(O)c1`, the compound was classed as inactive.

With `O=C=Nc1ccccc1`, the call was inactive.

For the compound `CC(C)(C)C(O)C(Oc1ccc(-c2ccccc2)cc1)n1cncn1` (stereo not given), the call was inactive.

For the compound `O=C(NCNC(=O)NC1C(=O)NC(=O)N1CO)NC1C(=O)NC(=O)N1CO` (stereo not given), the compound was called inactive.

`CN(C)N`: the call was inactive.

On to `COC(=O)c1ccccc1S(=O)(=O)NC(=O)Nc1nc(C)cc(C)n1`, for which the call was inactive.

Take `CC1(C)C(=O)NC(=O)NC1=O`: the outcome was inactive.

Regarding `C=CCO`, the compound was called inactive.

Consider `CCCOC(=O)c1ccccc1C(=O)OCCC`, for which the call was inactive.

As to `CC(C)C#N`, the compound was classed as inactive.

Consider `O=CNC(N1CCN(C(NC=O)C(Cl)(Cl)Cl)CC1)C(Cl)(Cl)Cl` (stereo not given), for which the outcome was inactive.

On to `O=C(O)CCCc1ccc(N(CCCl)CCCl)cc1`, for which the call was inactive.

Take `O=S(=O)(O)O`: the compound was classed as inactive.

Take `COc1cc(OC)nc(Oc2cccc(Oc3nc(OC)cc(OC)n3)c2C(=O)O)n1`: the compound was called inactive.

For `N#Cc1cc(I)c(O)c(I)c1`, the compound was called inactive.

Consider `CCC[N+](=O)[O-]`, for which the compound was called inactive.

As for `C=COCCCl`, the compound was classed as inactive.
